Measurements from PubChem BioAssay (NCATS).
Values joined by “and” are separate entries in the source; they are usually repeats but may differ in a detail not shown here. Identical values can stand only once. Inconclusive results are not listed. The source holds several records for some structures; these can differ, active in one and inactive in another. Active and inactive are the calls of the source. The call rests on the fitted dose curve; in most records, active means well fitted curve in the direction sought with a large enough effect; inconclusive means small, poorly fitted or top-dose-only effect, or another doubt; inactive means no such curve, though single readings can be large; an effect the other way counts as inactive or inconclusive.

Legend:
[1] = qHTS Screen of the MIPE 4.0 Collection Against Ewings Sarcoma (TC32) (AID 1259256); conditions: TC32 Ewing sarcoma viability, CellTiter-Glo, 48 h; series mostly up to 45.8 µM; further: nearly all actives have a fitted effect of over 45% in size
Outline: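 After a 4 h attachment period in RPMI/5% FBS, cells were pin-dosed with test compounds; DMSO served as negative and 9.2 uM bortezomib (final) as positive control. Luminescent CellTiter-Glo signal at 48 h defined viability.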

[2] = P-glycoprotein substrates identified in KB-8-5-11 adenocarcinoma cell line, qHTS therapeutic library screen (AID 1346987); conditions: KB-8-5-11 (P-gp overexpressing) viability, CellTiter-Glo, 72 h; series mostly up to 44.5 µM; further: nearly all actives have a fitted effect of over 65% in size
Outline: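 Human cervical adenocarcinoma KB-8-5-11 cells, selected in colchicine to over-express P-gp and assayed without it, were exposed for 72 h to titrated compounds. An ATP-based luminescent viability signal gave AC50.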

[3] = qHTS of pediatric cancer cell lines to identify multiple opportunities for drug repurposing: Primary screen for DAOY cells (AID 1347090); conditions: DAOY medulloblastoma viability, CellTiter-Glo luminescence, 48 h; series mostly up to 46 µM; further: nearly all actives have a fitted effect of over 55% in size
Outline: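 Cell viability, CellTiter-Glo luminescence; 500-1,000 cells/well, 8- or 11-point titration, 48 h compound exposure at 37 degrees C, 5% CO2. Controls: DMSO neutral, bortezomib 2.3 µM final as positive.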

[4] = qHTS of pediatric cancer cell lines to identify multiple opportunities for drug repurposing: Primary screen for TC32 cells (AID 1347089); conditions: TC32 Ewing sarcoma viability, CellTiter-Glo luminescence, 48 h; series mostly up to 45.8 µM; further: nearly all actives have a fitted effect of over 60% in size
Outline: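 TC32 cells, 500-1,000/well in growth medium, compound-treated 48 h at 37 °C; viability from CellTiter-Glo luminescence. Primary screen: MIPE 11-point (0.78 nM–46 µM final), NPC 8-point (0.59 nM–46 µM final); confirmatory at 11-point dilutions.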

[5] = NS1 protein of Zika virus - qHTS assay to identify small molecule inhibitors in human HEK 293 cells (AID 1347053); conditions: HEK293 ZIKV MR766 infection, NS1 TR-FRET, 24 h; series mostly up to 46.1 µM; further: nearly all actives have a fitted effect of over 55% in size
Outline: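 In this cell-based screen, HEK 293 cultures received compound for one hour before Zika MR766 at MOI = 0.5. NS1 was quantified 24 hours later by TR-FRET, normalized to virus-free wells and infected wells.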
Potency means the concentration at half of the fitted maximal effect.

| SMILES | Potency [1] | Potency [2] | Potency [3] | Potency [4] | Potency [5] |
| --- | --- | --- | --- | --- | --- |
| NC(=O)N1CCC(CC(=O)N2CCC([C@H]3c4ncc(Br)cc4CCc4cc(Cl)cc(Br)c43)CC2)CC1 | 0.372 µM (active) | 7.43 µM (active) | 23.5 µM (active) | – | – |
| NC(=O)Nc1cc(-c2ccc(CN3CCOCC3)cc2)sc1C(N)=O | 0.187 µM (active) | 1.48 µM (active) | – | 0.523 µM (active) | – |
| Nc1ccc(C(=O)Nc2cccc(-c3nc(N4CCOCC4)c4oc5ncccc5c4n3)c2)cn1 | 16.6 µM (active) | inactive and 9.2 µM (active) | – | inactive | – |
| O=C(C=CC=Cc1ccc2c(c1)OCO2)N1CCCCC1 | inactive | inactive | inactive | inactive | – |
| COc1cc(C[C@@H](CO)[C@H](CO)Cc2ccc(O)c(OC)c2)ccc1O | 0.372 µM (active) | inactive | 0.469 µM (active) | – | inactive |
| C[C@H](NC(=O)C(C#N)=Cc1cccc(Br)n1)c1ccccc1 | 18.7 µM (active) | 20.9 µM (active) | – | inactive | – |
| CN(CC(=O)N(Cc1ccc(C2CCCCC2)cc1)c1ccc(C(=O)O)c(O)c1)S(=O)(=O)c1c(F)c(F)c(F)c(F)c1F | 6.62 µM (active) | inactive | – | inactive | – |
| CN(C)CCN1C(=O)c2cccc3cc(N)cc(c23)C1=O | inactive | 14.8 µM (active) | 23.5 µM (active) | – | inactive |
| COc1ccc(S(=O)(=O)Nc2cccnc2Nc2ccc(O)cc2)cc1 | inactive | 418 nM (active) and 920 nM (active) | – | 8.29 µM (active) | – |
| c1cc(CN2CCCNCCNCCCNCC2)ccc1CN1CCCNCCNCCCNCC1 | inactive | inactive | inactive | inactive | – |
| CCOC(=O)[C@H](CCc1ccccc1)N[C@@H](C)C(=O)N1[C@@H](C(=O)O)C[C@H]2CCC[C@@H]21 | 16.6 µM (active) | 10.5 µM (active) | 14.8 µM (active) | – | – |
| COc1ccc2c(c1OC)C(=O)OC2[C@H]1c2c(cc3c(c2OC)OCO3)CCN1C (stereo not given in full) | inactive | 1.87 µM (active) | 0.469 µM (active) | 1.04 µM (active) | – |
| Cn1cc(CNCC2CCN(c3ncc(C(=O)NO)cn3)CC2)c2ccccc21 | 0.0209 µM (active) | 1.05 µM (active) | 0.235 µM (active) | 0.415 µM (active) | – |
| CCCCCN=C(N)NN=Cc1c[nH]c2ccc(OC)cc12 | 4.18 µM (active) | 10.5 µM (active) | – | 16.5 µM (active) | – |
| C[C@H]1[C@@H](OC(=O)CCC(=O)O)O[C@@H]2O[C@@]3(C)CC[C@@H]4[C@H](C)CC[C@@H]1[C@@]24OO3 | 9.35 µM (active) | 16.6 µM (active) | 11.8 µM (active) | 14.7 µM (active) | – |
| CCN(CC)CCNC(=O)c1c(C)[nH]c(C=C2C(=O)Nc3ccc(F)cc32)c1C | 10.8 µM (active) | 1.21 µM (active) | 42.9 µM (active) | 12 µM (active) | – |
| Nc1nc(N)c2nc(-c3cccc(O)c3)c(-c3cccc(O)c3)nc2n1 | 20.9 µM (active) | 11.8 µM (active) | 7.43 µM (active) | 18.6 µM (active) | – |
| C[C@@H]1[C@H](C)CC[C@]2(C(=O)O)CC[C@]3(C)C(=CC[C@@H]4[C@@]5(C)C[C@@H](O)[C@H](O)[C@@](C)(CO)[C@H]5CC[C@]43C)[C@@H]12 | inactive | inactive | inactive | inactive | – |
| c1ccc(CNc2nc(NCc3ccccc3)c3ccccc3n2)cc1 | 23.5 µM (active) | 20.9 µM (active) | – | inactive | – |
| CC(C)NC[C@@H](C(=O)N1CCN(c2ncnc3c2[C@H](C)C[C@H]3O)CC1)c1ccc(Cl)cc1 | 2.64 µM (active) | inactive | 5.9 µM (active) | – | – |
| Cn1cnc(=N)c2[nH]cnc21 | 0.132 µM (active) | 10.5 µM (active) | 1.18 µM (active) | – | inactive |
| COc1ccc(C=Cc2cc(OC)c(OC)c(OC)c2)cc1NC(=O)[C@H](N)CO | inactive | 0.0059 µM (active) | 0.0093 µM (active) | 0.0415 µM (active) | – |
| CC(C)[C@H](CO)Nc1nc(Nc2cccc(Cl)c2)c2ncn(C(C)C)c2n1 | 10.5 µM (active) | 10.5 µM (active) and 20.6 µM (active) | 18.7 µM (active) | – | 23.5 µM (active) |
| COc1cc2c(cc1O)CCC1C2CC[C@@]2(C)C1CC[C@@H]2O (stereo not given in full) | 2.64 µM (active) | 1.32 µM (active) | – | 18.6 µM (active) | – |
| C=CCNC1=C2C[C@@H](C)C[C@H](OC)[C@@H](O)[C@@H](C)C=C(C)[C@H](OC(N)=O)[C@@H](OC)C=CC=C(C)C(=O)NC(=CC1=O)C2=O | 0.372 µM (active) | 3.72 µM (active) | 2.96 µM (active) | 1.17 µM (active) | – |
| CC(C=CC1=C(C)CCCC1(C)C)=CC=CC(C)=CC(=O)Nc1ccc(O)cc1 | 12.1 µM (active) | 24.1 µM (active) | 42.9 µM (active) | – | – |
| Nc1nc(=O)n([C@H]2C[C@H](O)[C@@H](CO)O2)cc1F | 0.0296 µM (active) | 4.18 µM (active) | inactive | 0.829 µM (active) | – |
| COc1cc2c(cc1OC)[C@@H]1C(=O)c3ccc4c(c3O[C@@H]1CO2)C=CC(C)(C)O4 | 0.0662 µM (active) | 5.17 µM (active) | 0.0743 µM (active) | – | – |
| Cn1cc(C2=C(c3c4n(c5ccccc35)CCC(CN)C4)C(=O)NC2=O)c2ccccc21 (stereo not given) | 20.9 µM (active) | – | – | – | 13.2 µM (active) |
| COc1cc(N2CCC(C(N)=O)CC2)ccc1Nc1nc(N)c(Cl)c(Nc2ccccc2S(=O)(=O)C(C)C)n1 | 6.62 µM (active) | inactive | 0.187 µM (active) | 2.62 µM (active) | – |
